Cruzain inh Det: qHTS Assay for Promiscuous and Specific Inhibitors of Cruzain (with detergent); Cruzipain (Trypanosoma cruzi), P25779; purified cruzain, Z-FR-AMC fluorescence, 0.01% Triton; Potency, µM, for the others: max response, negative = inhibition, hits mostly inhibitors; actives 0.43% (n = 200,000);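 further: plate controls were neutral wells for no effect and buffer without enzyme for full effect; nearly all actives have a fitted effect of over 40% in size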
Target sequence (P25779 123-467 limits assumed): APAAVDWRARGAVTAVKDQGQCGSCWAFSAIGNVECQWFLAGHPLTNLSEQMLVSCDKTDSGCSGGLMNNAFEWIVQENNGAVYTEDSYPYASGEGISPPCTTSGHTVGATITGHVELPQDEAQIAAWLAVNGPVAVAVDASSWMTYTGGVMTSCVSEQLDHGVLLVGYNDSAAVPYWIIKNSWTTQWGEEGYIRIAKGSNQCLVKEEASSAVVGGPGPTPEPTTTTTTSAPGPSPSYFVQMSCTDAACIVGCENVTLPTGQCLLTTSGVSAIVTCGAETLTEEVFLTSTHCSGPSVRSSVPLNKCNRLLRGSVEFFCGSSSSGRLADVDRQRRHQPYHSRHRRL
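Cysteine protease activity tested under reducing, mildly acidic conditions (100 mM sodium acetate pH 5.5, 5 mM DTT) plus 0.01% Triton X-100. Cruzain 1.5 nM; substrate Z-FR-AMC 2 uM; 15 min compound preincubation at room temperature.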
Cruzain inh noDet: qHTS Assay for Promiscuous and Specific Inhibitors of Cruzain (without detergent); AID 1476, 2009; actives 2.3% (n = 200,000); Cruzipain (Trypanosoma cruzi), P25779; Potency, µM, for the others: max response, negative = inhibition, hits mostly inhibitors; purified cruzain, Z-FR-AMC fluorescence, no detergent;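 further: plate controls were enzyme without inhibitor for no effect and buffer without enzyme for full effect; nearly all actives have a fitted effect of over 40% in size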
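Detergent-free condition (0.00005% Triton X-100) in acetate buffer pH 5.5 with DTT. 1.5 nM enzyme and compound were pre-mixed 15 min, then 2 uM Z-FR-AMC substrate added; reaction progress from fluorescence change between first and third reads (60 s).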
Numbers without * were called inactive; ? = inconclusive. Sampled rows, rich in hits. Any-hit rate of the full collection: about 2.5%. The call rests on the fitted dose curve; in most records, active means well fitted curve in the direction sought with a large enough effect; inconclusive means small, poorly fitted or top-dose-only effect, or another doubt; inactive means no such curve, though single readings can be large; an effect the other way counts as inactive or inconclusive. Potency means the concentration at half of the fitted maximal effect.

SMILES	Cruzain inh Det	Cruzain inh noDet
COc1cc2c(cc1NS(=O)(=O)N1CCCC1)oc1ccccc12	-8%	14%
Cc1sc(NC(=O)CN2CCOCC2)nc1-c1ccc2c(c1)CCN2S(=O)(=O)c1ccccc1	-4%	?
Cc1c(Cc2ccccc2)sc(NC(=O)/C=C/c2cccc3ccccc23)c1C(N)=O	-5%	5µM*
CC1Cc2ccccc2N1c1ncnc2c1nnn2Cc1ccccc1 (stereo unspecified)	-24%	?
Nn1c(SCC(=O)Nc2ccccc2F)nc2ccccc2c1=O	-2%	-5%
O=C(Cn1c(O)c(/C=C2\C=Nc3ccccc32)sc1=O)Nc1ccc2c(c1)OCO2	0%	5µM*
CCOC(=O)c1sc(-c2ccc(Br)cc2)cc1N	-6%	-2%
COc1ccc(S(=O)(=O)NCC(c2ccco2)N2CCOCC2)cc1OC (stereo unspecified)	1%	21%
O=C(O)CNC(=O)c1ccc([As](=O)(O)O)cc1	7%	7%
O=C(CNC(=O)/C(=C\c1ccccc1)NC(=O)c1ccc(Br)cc1)OCc1ccccc1	-30%	-10%
CCOC(=O)c1c(NC(=O)c2cc3n(n2)C(C(F)(F)F)CC(c2cccs2)N3)sc(C)c1C (stereo unspecified)	-6%	6.3µM*
CSCCC(NC(=O)c1ccc([N+](=O)[O-])cc1Cl)C(=O)OCC(=O)N(C)C (stereo unspecified)	-24%	-23%
CN1/C(=C\C(=O)c2cccs2)C(C)(C)c2ccccc21	-10%	10%
Cc1ccc(-c2nnn(CC(=O)N(c3ccc(F)cc3)C(C(=O)NC(C)(C)C)c3ccco3)n2)o1 (stereo unspecified)	2%	9%
Cc1cc(C)cc(NC(=O)c2cc(S(=O)(=O)N3CCC(C)CC3)cn2C)c1	-9%	-8%
CC(=O)Nc1sc(C)c(C)c1C(=O)OCC(=O)Nc1cc(S(=O)(=O)N2CCCCC2)ccc1Cl	-5%	25µM*
C/C(=N\NC(=O)CNc1cccc(C)c1)c1ccc(Br)s1	-11%	-12%
CCOC(=O)C1=C(CSc2nc3ccccc3s2)NC(=O)NC1c1cc(C)ccc1C (stereo unspecified)	2%	32µM*
O=C(Cn1c(=O)oc2cc(S(=O)(=O)N3CCCCCC3)ccc21)Nc1cccc(C(F)(F)F)c1	-1%	-13%
Cc1ccc(S(=O)(=O)NCC(=O)OC2CCOC2=O)cc1 (stereo unspecified)	-12%	-25%
Cc1cc(O)c2c(-c3ccccc3)cc(=O)oc2c1	-6%	3%
CCOc1ccc(-c2csc(-c3c(N)c(C(=O)c4ccc5c(c4)OCO5)n4ccccc34)n2)cc1	-1%	11%
O=C(Nc1ccc2nc(SCC(=O)N3CCc4ccccc43)sc2c1)c1cccc(F)c1	-3%	?
CC(C)(C)c1nnc(NC(=O)c2cc(-c3ccccc3)nc3ccccc23)s1	-3%	-28%
COc1ccccc1C(=O)Nc1cc(-c2ccc(C)cc2)no1	-11%	4%
SMILES	Cruzain inh Det	Cruzain inh noDet
Cc1oc(C)c2c(=O)cc(-c3ccc4c(c3)OCO4)cc(OC(=O)c3cccc(Cl)c3)c12	-4%	?
CCc1cc2c(=O)[nH]c(Cc3ccc(Cl)cc3)nc2s1	5%	-10%
CCCC12CN3CC(CCC)(CN(C1)C3c1c(C)[nH]c(=O)[nH]c1=O)C2=O (stereo unspecified)	1%	-4%
O=C(Nc1ccccc1)c1ccc(Br)c(S(=O)(=O)N2CCCCC2)c1	-7%	7%
C=CCn1c(O)c(N=NC(=S)Nc2ccc(OC)c(Cl)c2)c2ccccc21	-3%	10µM*
CC(=O)c1ccc(NC(=O)CN2C(=O)CN(C)C(=O)c3ccccc32)cc1	1%	16%
CCOC(=O)CSc1nc2cc3c(cc2c(=O)n1CCCC(=O)NCc1ccc2c(c1)OCO2)OCO3	0%	11%
COc1ccccc1CNS(=O)(=O)c1ccc2c(c1)NC(=O)C(C)C(=O)N2 (stereo unspecified)	-7%	-8%
Cc1ccc(-n2nc3c(c2NC(=O)c2ccc4c(c2)OCO4)CSC3)cc1	0%	16µM*
Cc1nc(S/C(=C/c2ccc(-c3cccc(Cl)c3)o2)C(=O)O)n[nH]1	3%	25µM*
COc1ccc(-c2nc(-c3ccccc3)c(-c3cccs3)[nH]2)cc1OC	-2%	25%
C/C(=N\NC(=O)c1ccc(Cl)c(Cl)c1)c1ccc(Br)s1	2%	25µM*
COc1ccccc1NC(=O)c1cc(S(=O)(=O)N2CCN(c3ccccc3Cl)CC2)ccc1F	1%	10µM*
COc1cc2c(cc1NC(=S)NC(=O)/C=C/c1ccco1)oc1ccccc12	-5%	13µM*
COc1ccccc1-c1cc(-c2ccc(C)cc2)nc(SCc2nnc(-c3ccccc3)o2)c1C#N	0%	4µM*
CN1CCN(S(=O)(=O)c2cccc(C(=O)Nc3nc(-c4ccccc4)cs3)c2)CC1	-11%	-6%
O=C(Cn1c(=O)sc2ccccc21)Nc1ccccc1	8%	-12%
CCN(C(=O)COC(=O)c1ccccc1Nc1cccc(C)c1C)C1CCS(=O)(=O)C1 (stereo unspecified)	-5%	?
CCCN(CCC)S(=O)(=O)c1ccc(C(=O)Nc2cc3oc4ccccc4c3cc2OC)cc1	-10%	16µM*
COc1ccc(Cl)cc1C(=O)NNC(=S)NC(=O)c1cc(-c2ccccc2)nc2ccccc12	3%	3.2µM*
CCOc1ccccc1NC(=O)Nc1nnc(N(C)Cc2ccccc2)s1	-1%	0%
CCC1CN(C(=O)N2CCC(C(=O)N3CCN(c4ccccc4F)CC3)CC2)c2ccccc2O1 (stereo unspecified)	0%	3%
O=C(Nc1nc(-c2ccc(S(=O)(=O)N3CCOCC3)cc2)cs1)c1ccccc1	-6%	-15%
COc1ccc(CCC(=O)NCc2nc3cccnc3n2Cc2ccccc2)cc1	-3%	11%
CO	3%	-5%
SMILES	Cruzain inh Det	Cruzain inh noDet
COc1ccc(-c2cc(=O)oc3cc(OCC(C)=O)ccc23)cc1	-5%	-7%
Brc1ccc(-c2ccc(/C=N/Nc3nc4ccccc4[nH]3)o2)cc1	?	7.9µM*
Cc1ccc(NC(=O)CC2S/C(=N/N=C/c3c[nH]c4ccccc34)NC2=O)cc1 (stereo unspecified)	-15%	20µM*
COC(=O)c1c(-c2ccc(Cl)cc2)noc1N1CCN(c2cccc(OC)c2)CC1	5%	-9%
Cc1ccc2c(CC(=O)Nc3ccc(N4CCN(C)CC4)cc3C)coc2c1	1%	25µM*
COc1ccc(C)cc1NC(=O)C(NS(=O)(=O)c1cccs1)c1ccccc1 (stereo unspecified)	-2%	-25%
Cc1cc(Oc2nc3c(C)cccn3c(=O)c2/C=C(\C#N)S(=O)(=O)c2ccc(Cl)cc2)ccc1Cl	-1%	13µM*
CC(C)c1cc(C(N)=O)c(NC(=O)c2cccc(COc3ccc(Cl)cc3)c2)s1	-3%	20µM*
Cc1ccc(CN2CCN(C3CCN(C(=O)c4ccccc4)CC3)C(=O)C2=O)cc1	2%	-3%
COC(=O)CN(C#N)c1nc(OC)nc(N(C)C)n1	28µM*	20µM*
CC(=O)c1ccc(NC(=O)c2ccc3c(c2)N(Cc2cccc(Cl)c2)C(=O)c2ccccc2S3=O)cc1 (stereo unspecified)	0%	-14%

Bioassay records as filed in PubChem BioAssay.
